From the supplement of paper PMC6555819

Test system: RARg homodimer (NR concentration 270 nM)
Experiment: PBM binding z-score (relative to random genomic background probes); higher = stronger binding; sequences stand for … in GC…GCGATTGACAGCGTAGAATGAAGG
Summary of the method: (§1)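 Scanned fluorescence from custom Agilent 4×180K protein-binding microarrays was regression-normalized. Binding z-scores use random background probes as reference. Ligand-free nuclear receptor dimers were incubated on the arrays for 1 h and detected with antibodies against each partner (one per run).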

| Sequence | PBM binding z-score |
| --- | --- |
| TCTTGTACATCAAAGGTTAAGAAAGCCGAAGCCT | 1.06 |
| AGTAGCAGGCCAAGTTTGGGTCACTCAAACAAAG | 1.7 |
| GCAGTCAGGTGAAACGCAGGTAACTCAGGGTGGC | 0.376 |
| ATATGTAGGTTATCGGGTCAATCAGTTTGCGCAT | 2.68 |
| CAAACTAGGTCAAGAGGTCAACGTCCGCTTCCCG | 7.74 |
| GCGACTGCGGCAAAGCAGGTTACCATAAGGTTGG | -0.487 |
| TCTAGCAGGCCAGAGGGTCACTTAAGAGGTACGG | 2.2 |
| CCTACTGGGCCACGAAATGTCATTGATTCAGTGA | 0.479 |
| TCGAGTAGGTTACCAATGGGTCATTCAGCTTTCT | 1.68 |
| GGAACGTGGGCAAGTTGATAGCAGAGTTTGATGG | -0.279 |
| ATCTCTAGGTAAAGTTAAGTGAAAGATCGATAGA | 0.546 |
| CCTACTGAGCCAAGGTCATTGATCAGTCAAAGCA | 3.17 |
| CATGCTAGGTCATGGTCAGCTAATCTACAGTATG | 4.67 |
| GCAGACAGGTGAAACGCAGGTTACTCAGGGTGGC | 0.458 |
| CAAACTAGATCAAGAGGTCAAAGTCCGCTTCCCG | 3.96 |
| TCTCGGAGGACACGAAAGGACAGAGCTCGACATC | 2.48 |
| ATATGTAGGTTAGCTGGGGTCATTCAAACTAGGC | 3.15 |
| GGAACGAGGGCATTCGTGTTGATAGCATGGCGAT | 1.23 |

Test system: RXRa DBDmut IVT, anti-RXR (DBD mutation: RXRa K156A/R161A, NR concentration 90 nM)
Experiment: as above
Summary of the method: as §1

| Sequence | PBM binding z-score |
| --- | --- |
| ATATGTAGGTTTCATCCGGGTCATTCAGGCTATG | 1.35 |
| CCTACTGGGTCAAGGTCATTGATCAGTCAAAGCA | 2.59 |
| AGTCAAAGTTAACTAGGTAACGTAAGATTCAGCT | -0.266 |
| CCTACTGGGCCATTTAGAGGTCATTGATCATATG | 1.45 |
| CCTTACGGCTCACTGACAGGTTATAGCATTTGGA | 0.689 |
| CCTAGCAGGCCAACCTGGGTCACTCAAGGCTTGA | -0.209 |
| GCATATAGGTAATACAATGTGAAAGTCCGATTGT | 0.58 |
| ATCTAAAGGTCGAGGTGAGTATAGAGAAAGGGAA | 1.33 |
| ATCTCTAGGTAAAGATAATTCAGTGAATGCAAAT | 0.0492 |
| ATCGAAAGGTCGACGAGGTGAGCATACACCGTTT | 1 |
| ATCCCTAGGTAAAAGTTCAGTGAATCCCGAGGAT | 0.406 |
| CGTCCAAGGTCAGCAGGTCAGTGAAAGCGACGTG | 2.54 |
| CCTGCTGGGCCATCAGGTCATTGATATCAACGTT | 0.287 |
| GCAGATAGGTAATACAAGGTGAAAGTCCGATTGT | -0.0602 |
| TCTCGGAGGACACGAAAGGTCAGGGCTCGACATC | 1.1 |
| CGAACTTGGTCATCCAGGACAGTGAATACATTGA | 0.427 |
| TCATATAGGTCAAGGTGAAAGTCGAACGATATGA | 1.56 |
| TCATATAGGTAAACAGGTGAAAATCCGTAAGTTA | 1.57 |
| ACAAGTTGGTCAGCTGAGGTCACACACAATTCGG | 2.18 |
| CCTACTGGGCCATCAGGACATTGATATCAACGTT | -0.317 |

| Sequence | PBM binding z-score |
| --- | --- |
| TCTATTAGTTGAGTAGGGCAACCGAAACAGCGGA | 0.368 |
| CGAACGAGGGCATGAGATGATAGCAAATGCCGAT | 1.82 |
| TCTTGTACATCAAAGGTTAAGAAAGCCGAAGCCT | 1.09 |
| AGTAGCAGGCCAAGTTTGGGTCACTCAAACAAAG | -0.435 |
| GCAGTCAGGTGAAACGCAGGTAACTCAGGGTGGC | -0.235 |
| ATATGTAGGTTATCGGGTCAATCAGTTTGCGCAT | 1.45 |
| CAAACTAGGTCAAGAGGTCAACGTCCGCTTCCCG | 2.76 |
| GCGACTGCGGCAAAGCAGGTTACCATAAGGTTGG | -0.499 |
| TCTAGCAGGCCAGAGGGTCACTTAAGAGGTACGG | 0.154 |
| CCTACTGGGCCACGAAATGTCATTGATTCAGTGA | -0.374 |
| TCGAGTAGGTTACCAATGGGTCATTCAGCTTTCT | 0.573 |
| GGAACGTGGGCAAGTTGATAGCAGAGTTTGATGG | 0.175 |
| ATCTCTAGGTAAAGTTAAGTGAAAGATCGATAGA | 0.204 |
| CCTACTGAGCCAAGGTCATTGATCAGTCAAAGCA | 2.2 |
| CATGCTAGGTCATGGTCAGCTAATCTACAGTATG | 1.74 |
| GCAGACAGGTGAAACGCAGGTTACTCAGGGTGGC | -0.376 |
| CAAACTAGATCAAGAGGTCAAAGTCCGCTTCCCG | 1.69 |
| TCTCGGAGGACACGAAAGGACAGAGCTCGACATC | 0.518 |
| ATATGTAGGTTAGCTGGGGTCATTCAAACTAGGC | 2.15 |
| GGAACGAGGGCATTCGTGTTGATAGCATGGCGAT | 3.26 |

Test system: RXRa homodimer (NR concentration 180 nM)
Experiment: as above
Summary of the method: as §1

| Sequence | PBM binding z-score |
| --- | --- |
| ATATGTAGGTTTCATCCGGGTCATTCAGGCTATG | 2.07 |
| CCTACTGGGTCAAGGTCATTGATCAGTCAAAGCA | 5.72 |
| AGTCAAAGTTAACTAGGTAACGTAAGATTCAGCT | 0.258 |
| CCTACTGGGCCATTTAGAGGTCATTGATCATATG | 3.21 |
| CCTTACGGCTCACTGACAGGTTATAGCATTTGGA | 0.388 |
| CCTAGCAGGCCAACCTGGGTCACTCAAGGCTTGA | 1.23 |
| GCATATAGGTAATACAATGTGAAAGTCCGATTGT | 0.305 |
| ATCTAAAGGTCGAGGTGAGTATAGAGAAAGGGAA | 4.82 |
| ATCTCTAGGTAAAGATAATTCAGTGAATGCAAAT | 0.365 |
| ATCGAAAGGTCGACGAGGTGAGCATACACCGTTT | 4.49 |
| ATCCCTAGGTAAAAGTTCAGTGAATCCCGAGGAT | 1.39 |
| CGTCCAAGGTCAGCAGGTCAGTGAAAGCGACGTG | 4.82 |
| CCTGCTGGGCCATCAGGTCATTGATATCAACGTT | 1.01 |
| GCAGATAGGTAATACAAGGTGAAAGTCCGATTGT | 0.646 |
| TCTCGGAGGACACGAAAGGTCAGGGCTCGACATC | 4.39 |
| CGAACTTGGTCATCCAGGACAGTGAATACATTGA | 0.551 |
| TCATATAGGTCAAGGTGAAAGTCGAACGATATGA | 5.05 |
| TCATATAGGTAAACAGGTGAAAATCCGTAAGTTA | 1.52 |
| ACAAGTTGGTCAGCTGAGGTCACACACAATTCGG | 4.19 |
| CCTACTGGGCCATCAGGACATTGATATCAACGTT | -0.395 |

| Sequence | PBM binding z-score |
| --- | --- |
| TCTATTAGTTGAGTAGGGCAACCGAAACAGCGGA | 0.116 |
| CGAACGAGGGCATGAGATGATAGCAAATGCCGAT | 0.882 |
| TCTTGTACATCAAAGGTTAAGAAAGCCGAAGCCT | 2.7 |
| AGTAGCAGGCCAAGTTTGGGTCACTCAAACAAAG | 0.67 |
| GCAGTCAGGTGAAACGCAGGTAACTCAGGGTGGC | 0.237 |
| ATATGTAGGTTATCGGGTCAATCAGTTTGCGCAT | 3.75 |
| CAAACTAGGTCAAGAGGTCAACGTCCGCTTCCCG | 7.68 |
| GCGACTGCGGCAAAGCAGGTTACCATAAGGTTGG | -0.0388 |
| TCTAGCAGGCCAGAGGGTCACTTAAGAGGTACGG | 2.36 |
| CCTACTGGGCCACGAAATGTCATTGATTCAGTGA | -0.0138 |
| TCGAGTAGGTTACCAATGGGTCATTCAGCTTTCT | 2.18 |
| GGAACGTGGGCAAGTTGATAGCAGAGTTTGATGG | -0.184 |
| ATCTCTAGGTAAAGTTAAGTGAAAGATCGATAGA | 0.171 |
| CCTACTGAGCCAAGGTCATTGATCAGTCAAAGCA | 3.23 |
| CATGCTAGGTCATGGTCAGCTAATCTACAGTATG | 3.06 |
| GCAGACAGGTGAAACGCAGGTTACTCAGGGTGGC | 1.07 |
| CAAACTAGATCAAGAGGTCAAAGTCCGCTTCCCG | 5.73 |
| TCTCGGAGGACACGAAAGGACAGAGCTCGACATC | 0.152 |
| ATATGTAGGTTAGCTGGGGTCATTCAAACTAGGC | 5.57 |
| GGAACGAGGGCATTCGTGTTGATAGCATGGCGAT | 0.575 |
